From PubChem
TCR activator: Activators of T cell receptors: qHTS campaign; 330,000 tested, under 10 active; primary human leukocytes, anti-CD3, IL-2 HTRF, 48 h; Potency, µM (titrated, usually from 9.22 µM), for the others: at the highest dose activation of IL-2 secretion, usual class: activators; AID 504894, 2011; also: % of control where 0% means no effect
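Compounds are tested in HTS on primary human leukocytes co-incubated with a-CD3 beads for 48 hr. IL-2 output is measured by time-resolved FRET.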
AT treatment: qHTS Assay for Identifying a Potential Treatment of Ataxia-Telangiectasia; Potency, µM (titrated, usually from 57.5 µM), for inactives: at the highest dose activation, most hits filed as activators; hit rate 0.19% among 320,000; F2112 A-T fibroblasts, KAP-1 phosphorylation AlphaLISA; neocarzinostatin DNA damage 30 min before lysis; also: potency is read from the fitted curve at half-maximal effect; % of control where 0% means no effect; nearly all actives have a fitted effect of over 45% in size
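ATM-like activity read as KAP-1 phosphorylation via AlphaLISA donor/acceptor antibody pairs after lysis and 6 hr at 25C. Cells were ATM-null patient fibroblasts (F2112, hTERT), dosed 60 min, then exposed to the DSB inducer NCS for 30 min.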
Nrf2 activator: qHTS of Nrf2 Activators; AREc32 ARE-luciferase reporter (MCF7-derived line), luminescence, 24 h; Potency, µM (top dose mostly 46.1 µM), for the others: at the top dose activation, usual class: activators; hit rate 0.31% among 410,000; also: potency is read from the fitted curve at half-maximal effect; % of control where 0% means no effect; nearly all actives have a fitted effect of over 65% in size
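Nrf2 activation is followed as ARE-luciferase induction in the AREc32 line after one day of compound treatment; luminescence is read with Steady-Glo.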
A549 tox-1: Nrf2 qHTS screen for inhibitors: counterscreen for cytotoxicity | A549 ARE-Fluc cells, CellTiter-Fluor viability, 18-24 h | Potency, µM (top dose mostly 46 µM), for inactives: at the top dose activity change, negative = cytotoxicity, hits mostly inhibitors | hit rate 0.16% among 390,000; also: potency is read from the fitted curve at half-maximal effect; % is scaled to controls: 0 for no effect and ±100 for the full control effect
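Cytotoxicity counterscreen: CellTiter-Fluor fluorescence was measured in A549 ARE_Fluc cells after 18-24 h of compound exposure in a concentration series. The subsequent BugLite luminescent read reports ARE-luciferase activity.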
Nrf2 block: Nrf2 qHTS screen for inhibitors | hit rate 2.1% among 360,000 | Potency, µM (titrated, usually from 46 µM), for inactives: top-dose activity change, negative = inhibition, most hits filed as inhibitors | A549 ARE-Fluc reporter, luciferase luminescence, 18-24 h; also: potency is read from the fitted curve at half-maximal effect; % is scaled to controls: 0 for no effect and ±100 for the full control effect; nearly all actives have a fitted effect of over 60% in size
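A549 ARE_Fluc cells (5000/well, 5% FBS OPTI-MEM) pre-incubated 2 h, then treated with compounds 18-24 h at 37C/5% CO2 in concentration-response. CellTiter-Fluor viability read first; BugLite luciferase luminescence after 15 min at room temperature gives Nrf2 activity.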
CCT chaperon mod: High-Throughput Screening for Modulators of Cytosolic Chaperonin Activity; purified chaperonin ATPase assay, HTRF ADP detection, 30 min; activity change, % (no concentration beside the values), hits read low; hit rate 0.3% among 360,000; in the data active = activity change below about -30%; also: % is scaled to controls: 0 for no effect and ±100 for the full control effect
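We incubate TRiC, 40 or 20 nM final, with library compounds at 76 uM and 10 uM ATP for 30 min at 37 °C. ADP formed is detected with Transcreener HTRF reagents after 30 min at room temperature.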
FLuc counter 3: Nrf2 qHTS screen for inhibitors: Purified Fluc Biochemical Counterscreen for Hit Validation. shares compounds with Nrf2 block. purified firefly luciferase, luminescence inhibition. Potency, µM (titrated, usually from 57.5 µM), without a hit: at the highest dose activity change, negative = inhibition, hits mostly inhibitors. hit rate 4% among 1,400. AID 720522, 2013; also: potency is read from the fitted curve at half-maximal effect; % is scaled to controls: 0 for no effect and ±100 for the full control effect; nearly all actives have a fitted effect of over 65% in size
Target sequence (P08659 whole entry, looked up): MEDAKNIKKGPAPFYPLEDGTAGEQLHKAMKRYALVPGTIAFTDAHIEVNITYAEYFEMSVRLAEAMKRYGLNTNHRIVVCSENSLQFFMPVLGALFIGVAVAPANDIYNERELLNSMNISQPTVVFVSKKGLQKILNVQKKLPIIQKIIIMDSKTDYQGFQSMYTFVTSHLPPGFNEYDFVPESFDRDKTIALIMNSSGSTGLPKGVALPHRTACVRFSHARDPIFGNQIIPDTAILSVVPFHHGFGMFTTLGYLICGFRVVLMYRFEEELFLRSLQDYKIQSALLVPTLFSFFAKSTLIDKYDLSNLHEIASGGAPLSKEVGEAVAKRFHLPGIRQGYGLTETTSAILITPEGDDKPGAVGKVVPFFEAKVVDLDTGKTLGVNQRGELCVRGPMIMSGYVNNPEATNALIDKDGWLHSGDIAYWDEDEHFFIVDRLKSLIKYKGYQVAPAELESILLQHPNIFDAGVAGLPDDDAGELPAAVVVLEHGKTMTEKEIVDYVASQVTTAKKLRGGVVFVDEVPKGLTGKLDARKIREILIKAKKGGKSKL
A549 tox-2: Nrf2 qHTS screen for inhibitors: A549 ARE-Fluc Cytotoxicity Counterscreen for Hit Validation. A549 ARE-Fluc cells, cytotoxicity counterscreen. shares compounds with Nrf2 block. Potency, µM (series often up to 46.1 µM), for the others: at the top dose activity change, negative = cytotoxicity, most hits filed as inhibitors. hit rate 2% among 1,400;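 also: potency is read from the fitted curve at half-maximal effect; cells exposed to compounds for 18 to 24 hours; % is scaled to controls: 0 for no effect and ±100 for the full control effect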
Nrf2 ARE inh: Nrf2 qHTS screen for inhibitors: Nrf2 A549 ARE-Fluc Confirmation Assay for Hit Validation; shares compounds with Nrf2 block; A549 ARE-firefly luciferase reporter, luminescence; Potency, µM (top dose mostly 46.1 µM), inactives show top-dose activity change, negative = inhibition, usual class: inhibitors; hit rate 74% among 1,400; also: potency is read from the fitted curve at half-maximal effect; % is scaled to controls: 0 for no effect and ±100 for the full control effect; nearly all actives have a fitted effect of over 65% in size
Active calls of the source: *; [ ] = remark or other dose. Most compounds without a hit are left out; they make up all but 2.6% or so of the library. Unless noted, calls follow the shape of the dose curve; as a rule, active = well fitted curve in the direction sought with a large enough effect; inconclusive = small, poorly fitted or top-dose-only effect, or another doubt; inactive = no such curve, though single readings can be large; an effect the other way counts as inactive or inconclusive.

Results for CCCn1c(NC(=O)c2cccc(S(=O)(=O)N3CCCC3)c2)nc2ccccc21 ?
TCR activator: 7%; AT treatment: 5%; Nrf2 activator: -2%; A549 tox-1: inconclusive; Nrf2 block: 7.3µM*; CCT chaperon mod: -1; FLuc counter 3: -13%; A549 tox-2: inconclusive; Nrf2 ARE inh: 7.3µM*

What do the screens show for `Cc1ccc2c(CNCc3cccc(Cl)c3)c(C(=O)O)n(Cc3ccc(F)cc3Cl)c2c1`?
Nrf2 activator: 0%; A549 tox-1: 7%; Nrf2 block: 4%

How did C=CCc1ccccc1OCCOc1ccc([N+](=O)[O-])cc1/C=N/NC(N)=O do in these assays?
TCR activator: 1%; AT treatment: 0%; Nrf2 activator: 0%; A549 tox-1: -2%; Nrf2 block: -12%; CCT chaperon mod: -3

How did O=C(NCCCn1ccnc1)c1ccc(N2CCCCCC2)c([N+](=O)[O-])c1 do in these assays?
TCR activator: 4%; AT treatment: 0%; Nrf2 activator: 3%; A549 tox-1: -18%; Nrf2 block: 2.9µM*; CCT chaperon mod: 0; FLuc counter 3: -16%; A549 tox-2: -12%; Nrf2 ARE inh: 4%

What do the screens show for `CN(c1ccccc1)S(=O)(=O)c1ccc(Cl)c(C(=O)Nc2ccncc2)c1`?
TCR activator: -5%; AT treatment: 6%; Nrf2 activator: 10%; A549 tox-1: 1%; Nrf2 block: 8.2µM*; CCT chaperon mod: 1; FLuc counter 3: 1%; A549 tox-2: 1%; Nrf2 ARE inh: inconclusive

How did CCCCCc1ccc(OCCOCCn2c[n+](C)c3ccccc32)c(CCCCC)c1 do in these assays?
TCR activator: -2%; AT treatment: -5%; Nrf2 activator: -5%; A549 tox-1: -25%; Nrf2 block: 7.3µM*; CCT chaperon mod: -1; FLuc counter 3: -1%; A549 tox-2: inconclusive

What do the screens show for `Cc1ccc(S(=O)(=O)N2CCN(c3nc(-c4ccc(CN5CCNCC5)s4)nc4ccccc34)CC2)cc1`?
A549 tox-1: 2%; Nrf2 block: 21%

How did COc1ccc2c(c1)c(CC(=O)Nc1cc(C)ccc1C)c(C)n2C(=O)c1ccc(Cl)cc1 do in these assays?
TCR activator: 1%[46.1 µM]; AT treatment: -2%; Nrf2 activator: 4%; A549 tox-1: -1%; Nrf2 block: -9%; CCT chaperon mod: -2

Results for Cc1ccc(Nc2c(-c3ccccn3)nc3cccc(C)n23)cc1 ?
TCR activator: 11%; AT treatment: -5%; Nrf2 activator: 3%; A549 tox-1: inconclusive; Nrf2 block: 6.5µM*; CCT chaperon mod: -1; FLuc counter 3: -8%; A549 tox-2: inconclusive; Nrf2 ARE inh: 5.2µM*

What do the screens show for `N#CN1CCC(NS(=O)(=O)c2ccc(F)cc2)CC1`?
A549 tox-1: -2%; Nrf2 block: inconclusive

What do the screens show for `Cc1c(C(=O)N2CCCCC2)oc2ccc(S(=O)(=O)N3CC(C)CC(C)C3)cc12` (stereo not given)?
TCR activator: 0%; AT treatment: -1%; Nrf2 activator: 2%; A549 tox-1: -12%; Nrf2 block: 9.2µM*; CCT chaperon mod: 1; FLuc counter 3: -1%; A549 tox-2: -14%; Nrf2 ARE inh: 9.2µM*

What do the screens show for `CCC(C)NC(=O)C1CCN(C(=O)c2cc3sccc3n2Cc2ccc(Cl)cc2)CC1` (stereo not given)?
Nrf2 activator: -1%; A549 tox-1: inconclusive; Nrf2 block: 2.3µM*; FLuc counter 3: 1%; A549 tox-2: inconclusive; Nrf2 ARE inh: 6.5µM*

Results for CCCCN(C(=O)c1ccc(N(C)S(=O)(=O)c2ccc(C)cc2)cc1)c1c(N)n(CCCC)c(=O)[nH]c1=O ?
TCR activator: 3%; AT treatment: -1%; Nrf2 activator: 0%; A549 tox-1: -11%; Nrf2 block: -2%; CCT chaperon mod: 1

How did CN(C)S(=O)(=O)N1CCC(Oc2cccc(C(=O)NC3CCCCCC3)c2)CC1 do in these assays?
TCR activator: 0%; AT treatment: 7%; Nrf2 activator: 0%; A549 tox-1: -16%; Nrf2 block: 2.6µM*; CCT chaperon mod: -1; FLuc counter 3: 2%; A549 tox-2: inconclusive; Nrf2 ARE inh: 0.073µM*

Results for Cc1ccc(S(=O)(=O)CC2CSc3nc4ccccc4n32)cc1 (stereo not given) ?
TCR activator: -5%; AT treatment: 2%; Nrf2 activator: -1%; A549 tox-1: 0%; Nrf2 block: 0.73µM*; CCT chaperon mod: 0; FLuc counter 3: 0%; A549 tox-2: -1%; Nrf2 ARE inh: 1.3µM*

How did CCc1cc2c(C)cc(=O)oc2cc1Oc1ncccc1[N+](=O)[O-] do in these assays?
AT treatment: -2%

Results for Cc1cc[n+](CCC2CCCCC2)c2ccccc12 ?
FLuc counter 3: 2%; A549 tox-2: -10%; Nrf2 ARE inh: inconclusive
